Test results published in PubChem BioAssay AID488896 (Broad Institute, 2010).
About 3,100 (0.97%) of roughly 320,000 compounds were called active. This is one part of a sample in which actives are shown more often than they occur.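 The calls were made as follows: active = mean replicate inhibition of at least 70% and a set share of replicates each scoring 70 or more; inconclusive = meets just one of the two criteria; inactive = fails both criteria.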 Non-standard residues stand in square brackets, D forms with d. Residues, ends and D or L forms follow the SMILES beside them. ξ: configuration not given here. Ac5c = NC1(C(=O)O)CCCC1; ξS = NC(CO)C(=O)O

target: Scavenger receptor class B member 1 (Mus musculus) (UniProt Q61009); experiment: mouse SR-BI DiI-HDL uptake blockers – ldlA[mSR-BI] cells, fluorescence, single point, primary screen (AID 488896); conditions: ldlA[mSR-BI] CHO cells, 3 h, at 12.5 µM, hits give high values;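 also: 0% = median of neutral control wells and 100% = median of positive control wells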
Sequence (Q61009 whole entry, looked up): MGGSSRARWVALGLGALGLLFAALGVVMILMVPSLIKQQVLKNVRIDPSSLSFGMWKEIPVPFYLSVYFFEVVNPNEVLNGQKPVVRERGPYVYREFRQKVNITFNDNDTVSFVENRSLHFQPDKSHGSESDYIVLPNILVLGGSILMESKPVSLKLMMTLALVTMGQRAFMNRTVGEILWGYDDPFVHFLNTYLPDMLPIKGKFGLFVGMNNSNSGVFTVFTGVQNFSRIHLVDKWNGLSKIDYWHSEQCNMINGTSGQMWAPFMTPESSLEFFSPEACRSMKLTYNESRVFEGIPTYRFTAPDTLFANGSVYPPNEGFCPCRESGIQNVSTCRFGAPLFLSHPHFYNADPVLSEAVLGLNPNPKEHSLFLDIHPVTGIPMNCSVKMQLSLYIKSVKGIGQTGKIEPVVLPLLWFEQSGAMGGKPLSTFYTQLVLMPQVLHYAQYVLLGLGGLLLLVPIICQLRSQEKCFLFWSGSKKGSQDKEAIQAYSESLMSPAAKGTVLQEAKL

SMILES | inhibition
O=C(O)C1C2C=CC(O2)C1C(=O)Nc1ccccn1 (configuration not stated) | -12.6% (inactive)
COc1ccc(NC(=O)CCC(=O)Nc2cc(OC)c(NC(=O)c3ccco3)cc2OC)c(OC)c1 | 58.1% (inactive)
O=C1C2C3C=CC(C3)C2C(=O)N1c1ncc([N+](=O)[O-])s1 (configuration not stated) | -8.82% (inactive)
O=C(O)c1ccc(OCC2CCCO2)cc1 (configuration not stated) | -17.3% (inactive)
CN(C(=O)c1cccc(NC(=O)Cc2cccc(NC(=O)C3CCCN(C(=O)C4CC4)C3)c2)c1)C1CCC1 (configuration not stated) | 31.6% (inactive)
Cc1ccc(S(=O)(=O)N2CCN(C(=O)COC(=O)c3c(C)cc(C)cc3C)CC2)c(C)c1 | 20.4% (inactive)
CCc1ccc2c(c1)C1(NN=C(c3ccccc3)S1)C(=O)N2 (configuration not stated) | 115% (active)
O=C(Nc1ccc(S(=O)(=O)N2CCOCC2)cc1)C1CCN(S(=O)(=O)c2ccc(Cl)cc2)CC1 | -8.47% (inactive)
COc1ccc(-c2nc3c(s2)CCc2onc(-c4ccc(OC)cc4)c2-3)cc1 | 75.1% (active)
CCN1C[C@@H]2[C@@H]3C(=O)N(Cc4ccccc4)C(=O)[C@@H]3[C@](C)(C1=O)N2C(=O)c1ccc(C(C)(C)C)cc1 | -30.1% (inactive)
CCOC(=O)C(CO)NC(=O)C1(NC(C)=O)CCCC1 (configuration not stated) (Ac-[Ac5c]-[ξS]-OEt) | -1.77% (inactive)
CCCC(=O)N1CCN(c2nnc(-c3ccc(C)cc3)c3ccccc23)CC1 | 76.8% (active)
CCCCCCC(=O)Nc1nc(C)c(-c2csc(Nc3cc(Cl)ccc3OC)n2)s1 | 97.4% (active)
Cc1cc(N2CCCC2)ccc1NC(=O)COc1ccc(Cl)cc1 | 75.9% (active)
Cc1nc2ccccc2c(C(=O)O)c1-c1ccccn1 | -15.2% (inactive)
CCOc1ccc(-n2c(SCC(=O)Nc3cc(C(=O)O)ccc3Cl)nc3ccccc3c2=O)cc1 | -14% (inactive)
COc1cccc(C=CC(=O)C=CC=Cc2ccccc2)c1 | -11.1% (inactive)
O=C(c1cc(-c2ccc(Cl)s2)nc2ccccc12)N1CCOCC1 | 19.5% (inactive)
CC(C)(C)OC(=O)N(Cc1ccccc1)Cc1ccc(OCc2cccc(NC(=O)c3ccccc3)c2)cc1 | 30.4% (inactive)
O=C(O)c1ccc(S(=O)(=O)c2ccccc2)s1 | -1.03% (inactive)
CN(CCNC(=O)c1cc2c(-c3ccccc3F)nn(C)c2s1)C1CCCCC1 | 42% (inactive)
COc1cc(NC(=O)c2ccc3c(c2)OCO3)ccc1NC(=O)c1cccs1 | 58.8% (inactive)
